Assay results taken from PubChem BioAssay AID1159580 (chemical genetic matrix, 2015).
“And” between values parts separate entries of the source, which are not always exact repeats. Identical values can stand only once. In all, about 5,500 compounds went through this assay and about 2,000 (36%) were called active. Another 18% or so got no clear call; they are omitted. No stated cut-off is given here; in the data, active means normalized growth mostly below about 0.91 (no sharp cut-off); inconclusive means no clear call, values can overlap the other calls; inactive means mostly above about 0.92. The list shows a part of the results.

Experiment: chemical genetic growth profiling, strain panel (AID 1159580);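 further: tested at 20 µM; growth read once vehicle control cultures reached saturation at 30 °C; 1 = growth at the plate median or of vehicle wells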
Details: growth OD

Measured: normalized growth

CNCCCN1c2ccccc2CCc2ccccc21
inactive: S. cerevisiae deletion strains, locus YKL009W, strain mrt4, stronger effect = lower value 1 | S. cerevisiae deletion strains, locus YKL068W, stronger effect = lower value 1 | S. cerevisiae deletion strains, locus YKL085W, strain MDH1 (second series), stronger effect = lower value 1.04 | S. cerevisiae deletion strains, locus YKL085W, strain MDH1, stronger effect = lower value 1.04 | S. cerevisiae deletion strains, locus YKL160W, strain elf1, stronger effect = lower value 1.03 | S. cerevisiae deletion strains, locus YKL190W, strain CNB1, stronger effect = lower value 1 | S. cerevisiae deletion strains, locus YKR001C, strain vps1, stronger effect = lower value 0.997 | S. cerevisiae deletion strains, locus YKR026C, strain gcn3, stronger effect = lower value 1.01 | S. cerevisiae deletion strains, locus YKR091W, strain srl3, stronger effect = lower value 1.01 | S. cerevisiae deletion strains, locus YLL001W, strain dnm1, stronger effect = lower value 1.03 | S. cerevisiae deletion strains, locus YLL026W, stronger effect = lower value 1.03 | S. cerevisiae deletion strains, locus YLL041C, strain sdh2, stronger effect = lower value 1.01 | S. cerevisiae deletion strains, locus YLR027C, strain aat2, stronger effect = lower value 1.03 | S. cerevisiae deletion strains, locus YLR039C, strain RIC1, stronger effect = lower value 1.22 | S. cerevisiae deletion strains, locus YLR058C, strain SHM2, stronger effect = lower value 1.01 | S. cerevisiae deletion strains, locus YLR102C, strain apc9, stronger effect = lower value 1 | S. cerevisiae deletion strains, locus YLR113W, strain HOG1, stronger effect = lower value 1.02 | S. cerevisiae deletion strains, locus YLR221C, strain rsa3, stronger effect = lower value 0.978 | S. cerevisiae deletion strains, locus YLR258W, strain gsy2, stronger effect = lower value 1 | S. cerevisiae deletion strains, locus YLR262C, strain YPT6 (second series), stronger effect = lower value 1.09 | S. cerevisiae deletion strains, locus YLR262C, strain YPT6, stronger effect = lower value 1.16 | S. cerevisiae deletion strains, locus YLR268W, strain sec22, stronger effect = lower value 0.988 | S. cerevisiae deletion strains, locus YLR320W, strain mms22, stronger effect = lower value 0.987 | S. cerevisiae deletion strains, locus YLR330W, strain CHS5, stronger effect = lower value 1.01 | S. cerevisiae deletion strains, locus YLR342W, strain FKS1 (second series), stronger effect = lower value 0.997 | S. cerevisiae deletion strains, locus YLR342W, strain FKS1, stronger effect = lower value 1.04 | S. cerevisiae deletion strains, locus YLR357W, strain rsc2, stronger effect = lower value 0.985 | S. cerevisiae deletion strains, locus YLR370C, strain arc18, stronger effect = lower value 1.02 | S. cerevisiae deletion strains, locus YLR371W, strain rom2, stronger effect = lower value 0.988 | S. cerevisiae deletion strains, locus YLR384C, strain iki3, stronger effect = lower value 1.01 | S. cerevisiae deletion strains, locus YLR418C, strain cdc73, stronger effect = lower value 0.938 | S. cerevisiae deletion strains, locus YML016C, strain PPZ1, stronger effect = lower value 0.997 | S. cerevisiae deletion strains, locus YML032C, strain rad52, stronger effect = lower value 0.999 | S. cerevisiae deletion strains, locus YML120C, strain ndi1, stronger effect = lower value 1.04 | S. cerevisiae deletion strains, locus YML124C, strain tub3, stronger effect = lower value 1 | S. cerevisiae deletion strains, locus YMR058W, strain fet3, stronger effect = lower value 1.02 | S. cerevisiae deletion strains, locus YMR078C, strain ctf18, stronger effect = lower value 1 | S. cerevisiae deletion strains, locus YMR125W, strain sto1, stronger effect = lower value 0.985 | S. cerevisiae deletion strains, locus YMR129W, stronger effect = lower value 1.01 | S. cerevisiae deletion strains, locus YMR205C, strain PFK2, stronger effect = lower value 1.04 | S. cerevisiae deletion strains, locus YMR223W, strain ubp8, stronger effect = lower value 0.983 | S. cerevisiae deletion strains, locus YMR231W, strain pep5, stronger effect = lower value 1.01 | S. cerevisiae deletion strains, locus YMR263W, strain SAP30, stronger effect = lower value 0.997 | S. cerevisiae deletion strains, locus YMR307W, strain GAS1, stronger effect = lower value 1.1 and 0.99 | S. cerevisiae deletion strains, locus YNL067W, strain RPL9B, stronger effect = lower value 0.998 | S. cerevisiae deletion strains, locus YNL071W, strain lat1, stronger effect = lower value 0.994 | S. cerevisiae deletion strains, locus YNL128W, strain TEP1, stronger effect = lower value 1.02 | S. cerevisiae deletion strains, locus YNL153C, strain GIM3, stronger effect = lower value 0.989 | S. cerevisiae deletion strains, locus YNL175C, strain NOP13, stronger effect = lower value 1 | S. cerevisiae deletion strains, locus YNL183C, strain NPR1, stronger effect = lower value 0.959 | S. cerevisiae deletion strains, locus YNL197C, strain WHI3, stronger effect = lower value 1 | S. cerevisiae deletion strains, locus YNL209W, strain ssb2, stronger effect = lower value 1 | S. cerevisiae deletion strains, locus YNL224C, strain SQS1, stronger effect = lower value 0.998 | S. cerevisiae deletion strains, locus YNL233W, strain BNI4, stronger effect = lower value 0.985 | S. cerevisiae deletion strains, locus YNL248C, strain rpa49, stronger effect = lower value 0.995 | S. cerevisiae deletion strains, locus YNL250W, strain rad50, stronger effect = lower value 1.01 | S. cerevisiae deletion strains, locus YNL271C, strain bni1, stronger effect = lower value 0.998 | S. cerevisiae deletion strains, locus YNL298W, strain CLA4, stronger effect = lower value 0.998 | S. cerevisiae deletion strains, locus YNL307C, strain MCK1, stronger effect = lower value 1 | S. cerevisiae deletion strains, locus YNL322C, strain KRE1 (second series), stronger effect = lower value 1.02 | S. cerevisiae deletion strains, locus YNL322C, strain KRE1, stronger effect = lower value 1.01 and 0.993 | S. cerevisiae deletion strains, locus YNR049C, strain mso1, stronger effect = lower value 1.01 | S. cerevisiae deletion strains, locus YNR052C, strain pop2, stronger effect = lower value 1.01 | S. cerevisiae deletion strains, locus YOL012C, strain htz1 0.655 | S. cerevisiae deletion strains, locus YOL147C, strain pex11, stronger effect = lower value 1 | S. cerevisiae deletion strains, locus YOR001W, strain rrp6, stronger effect = lower value 1.02 | S. cerevisiae deletion strains, locus YOR061W, strain CKA2, stronger effect = lower value 1.01 | S. cerevisiae deletion strains, locus YOR069W, strain VPS5, stronger effect = lower value 1.01 | S. cerevisiae deletion strains, locus YOR070C, strain gyp1, stronger effect = lower value 1.01 | S. cerevisiae deletion strains, locus YOR080W, strain dia2, stronger effect = lower value 1.03 | S. cerevisiae deletion strains, locus YOR083W, strain WHI5 (second series), stronger effect = lower value 1.03 | S. cerevisiae deletion strains, locus YOR083W, strain WHI5, stronger effect = lower value 1.02 | S. cerevisiae deletion strains, locus YOR106W, strain vam3, stronger effect = lower value 1.06 | S. cerevisiae deletion strains, locus YOR136W, strain idh2, stronger effect = lower value 0.999 | S. cerevisiae deletion strains, locus YOR144C, strain elg1, stronger effect = lower value 1 | S. cerevisiae deletion strains, locus YOR184W, strain ser1, stronger effect = lower value 1.03 | S. cerevisiae deletion strains, locus YOR231W, strain MKK1, stronger effect = lower value 1.01 | S. cerevisiae deletion strains, locus YOR265W, strain rbl2, stronger effect = lower value 1.02 | S. cerevisiae deletion strains, locus YOR270C, strain vph1, stronger effect = lower value 0.961 | S. cerevisiae deletion strains, locus YOR290C, strain snf2, stronger effect = lower value 0.981 | S. cerevisiae deletion strains, locus YOR316C, strain cot1, stronger effect = lower value 1.01 | S. cerevisiae deletion strains, locus YPL051W, strain arl3, stronger effect = lower value 1.01 | S. cerevisiae deletion strains, locus YPL055C, strain LGE1, stronger effect = lower value 0.96 | S. cerevisiae deletion strains, locus YPL078C, strain atp4, stronger effect = lower value 1.05 | S. cerevisiae deletion strains, locus YPL106C, strain sse1, stronger effect = lower value 1.04 | S. cerevisiae deletion strains, locus YPL240C, strain hsp82, stronger effect = lower value 1.01 | S. cerevisiae deletion strains, locus YPL241C, strain CIN2, stronger effect = lower value 1.01 and 0.994 | S. cerevisiae deletion strains, locus YPL256C, strain CLN2, stronger effect = lower value 1.01 | S. cerevisiae deletion strains, locus YPR119W, strain clb2, stronger effect = lower value 1 | S. cerevisiae deletion strains, locus YPR141C, strain kar3, stronger effect = lower value 1 | S. cerevisiae deletion strains, locus YPR163C, strain tif3, stronger effect = lower value 0.989 | S. cerevisiae deletion strains, locus YPR167C, strain met16, stronger effect = lower value 1.01 | S. cerevisiae deletion strains, strain wtn01, stronger effect = lower value 0.985 | S. cerevisiae strains, strain wild type, stronger effect = lower value 1.01
